The values that follow come from PubChem BioAssay (NCATS).

“And” between values parts separate entries of the source, which are not always exact repeats. Identical values can stand only once. Records with an inconclusive call do not appear. A number with no mark means an inactive call. The source made the active and inactive calls. Calls come from the whole dose curve; as a rule, active = well fitted inhibition curve with a large enough effect; inconclusive = small, poorly fitted or top-dose-only effect; inactive = flat fitted curve, though single readings scatter.
% is set by controls: 0 for no effect and ±100 for the full control effect; potency is the fitted concentration of half-maximal effect.

In this experiment the test system is KB-3-1. The experiment in a line: Cytotoxic Profiling of Annotated Libraries Using Quantitative High-Throughput Screening (AID 1296008). Note: nearly all actives have a fitted effect of over 60% in size. The settings on record: Five cell lines viability, CellTiter-Glo ATP luminescence, 48-72 h; max response: active compounds read low. An excerpt: Cell-based phenotypic screening is a commonly used approach to discover biological pathways, novel drug targets, chemical probes and high-quality hit-to-lead molecules. Many hits identified from high-throughput screening campaign are ruled out through a series of follow-up potency, selectivity/specificity, and cytotoxicity assays. Prioritization of molecules with little or no cytotoxicity for a more in-depth downstream evaluation influence the future direction of projects, so cytotoxicity profiling of the screening libraries at early stage is essential for increasing the likelihood of candidate success. […] For the annotated library, we also examined the primary targets and mechanistic pathways regularly associated with cell death. To our knowledge, this is the first study to use high-throughput screening to profile large libraries for cytotoxicity assessment in both normal and cancer cell lines. In summary, the results generated here constitutes a valuable resource for the scientific community and provides insight on identifying cytotoxic compounds with particular mechanisms of action, and prioritizing compounds with suitable cytotoxicity profile for further evaluation.
A pintool (Kalypsys) was used to transfer 23 nL of compound solution to the 1536-well assay plates. After 48 or 72 hr incubation at 37 degree Celsius, 5% CO2 and 95% humidity, 2.5 uL of CellTiter-Glo (Promega) was dispensed into each well using a dispenser (Aspect Automation, St. Paul, MN) with solenoid valves (Lee Valves, Westbrook CT). Plates were left at room temperature for 10 min before imaging the ATP-coupled luminescence using a ViewLux microplate imager (PerkinElmer, Waltham, MA).
A general note: In ATP-based viability assays light output follows the ATP content of the culture.
`Cc1c(-c2ccnn2C)cc(C(=O)NCc2ccc(S(C)(=O)=O)cn2)c(=O)n1-c1cccc(C(F)(F)F)c1`: the compound was classed as inactive; the max response was 2.1% and 7.91%.

As to `OC[C@H]1O[C@@H](Oc2ccc3c(c2)OC[C@H]2c4cc5c(cc4O[C@@H]32)OCO5)[C@H](O)[C@@H](O)[C@@H]1O`, the compound was called inactive.

As to `N#CCc1ccc(O)cc1O[C@@H]1O[C@H](CO)[C@@H](O)[C@H](O)[C@H]1O`, the max response was -0.902%.

As for `COc1ccc2c(c1)O[C@H](O[C@@H]1O[C@H](CO)[C@@H](O)[C@H](O)[C@H]1O)C(=O)N2`, the compound was called inactive.

As for `O=C1C[C@@H](c2ccc(O)cc2)Oc2cc(O)ccc21`, the max response is 3.42%.

As for `CC1=CC2(O)/C=C/C(C)(O)CC(O)/C=C/C(=O)OC23C(=O)NC(CC(C)C)C3C1C` (stereo not given), the max response is -3.67%.

Take `COc1cc(O[C@@H]2O[C@H](CO)[C@@H](O)[C@H](O)[C@H]2O)c(CCC(=O)OC[C@H]2O[C@@H](Oc3cc(OC)c(C4OC(=O)C(C)(O)C4O)cc3CCC(=O)O)[C@H](O)[C@@H](O)[C@@H]2O)cc1C1OC(=O)C(C)(O)C1O` (stereo not given in full): the max response was 9.44%.

Take `C=C1CC23CCC4[C@@](C)(CCC[C@@]4(C)C(=O)O)C2CCC1C3` (stereo not given in full): the max response was 2.07%.

For the compound `Cc1nnc(C(C)C)n1C1CC2CCC(C1)N2CC[C@H](NC(=O)C1CCC(F)(F)CC1)c1ccccc1` (stereo not given in full), the max response was -4.91%.

Take `N#Cc1ccnc(N2C(=O)CC[C@H]2C(=O)N(c2cncc(F)c2)[C@H](C(=O)NC2CC(F)(F)C2)c2ccccc2Cl)c1`: the max response was 1.75%.

Take `CC(=O)O[C@@H]1[C@@H](OC(=O)/C=C/c2ccccc2)[C@H](C)O[C@@H](O[C@H]2[C@@H]3C=CO[C@@H](O[C@@H]4O[C@H](CO)[C@@H](O)[C@H](O)[C@H]4O)[C@@H]3[C@@]3(CO)O[C@@H]23)[C@@H]1OC(C)=O`: the max response was 5.32%.

For `CO[C@@H]1CC[C@H](OC[C@]2(COC(=O)c3ccc(C)[nH]3)[C@H](OC(C)=O)CC[C@@]3(C)[C@@H]4CC=C(C)[C@@H](C5=C(O)C(=O)OC5O)[C@]4(C)CC[C@@H]32)O[C@H]1C` (stereo not given in full), the compound was classed as inactive.

Turning to `C[C@@H]1O[C@@H](O[C@H]2[C@H](OC(C#N)c3ccc(O)cc3)O[C@H](CO)[C@@H](O)[C@@H]2O)[C@H](O)[C@H](O)[C@H]1O` (stereo not given in full), the result was inactive.

For the compound `C=C1CCC2C(OC(=O)C2(O)COC(C)=O)C2C(=C)C(O)CC12` (stereo not given), the max response is 8.26%.

With `CCOC(=O)N1CCC(NCCNC(=O)c2ccccc2C)CC1`, the max response is 6.5%.

For `CC(=O)Oc1c(C)cc(OCC(O)CNC(C)C)c(C)c1C` (stereo not given), the max response is 4.82%.

`CN1Cc2c(N)cccc2C(c2ccccc2)C1` (stereo not given): the max response was -2.79%.

With `CC1(C)O[C@@H]2C[C@H]3[C@@H]4CCC5=CC(=O)C=C[C@]5(C)[C@H]4[C@@H](O)C[C@]3(C)[C@]2(C(=O)CO)O1`, the max response was -0.986%.

For the compound `CC(O)CO` (stereo not given), the max response is -18.9%.

Consider `CC(C(=O)O)C1CCC2(C)C3C(=O)C=C4C(CCC(=O)C4(C)C)C3(C)CCC12C` (stereo not given), for which the result was inactive.

Consider `C=C1CC23CC1(O)CCC2C1=CC2OC(=O)C(C)(C2O)C1C3C(=O)O` (stereo not given), for which the compound was called inactive.

As for `CCS(=O)(=O)N1CCC([C@@H](C)n2c(C)c(C(=O)NCc3c(OC)cc(C)[nH]c3=O)c3ccccc32)CC1`, the max response is 9.76%.

On to `CC1CCC2C(C)(C)C(O)CCC2(C)C12Cc1c(O)cc3c(c1O2)C(N)=NC3` (stereo not given), for which the compound was called inactive.

Regarding `CC1=C(C)C(=O)OC(C(C)C2C(O)CC3C4C5OC5C5(O)CC(OC6OC(CO)C(O)C(O)C6O)CC(O)C5(C)C4CCC32C)C1` (stereo not given), the max response was 0.502%.

In the case of `C[C@@H]1O[C@@H](O[C@H]2[C@H](O[C@H]3CC[C@@]4(C)C(CC[C@]5(C)C4CC=C4[C@@H]6CC(C)(C)CC[C@]6(C(=O)O)CC[C@]45C)[C@]3(C)CO)OC[C@H](O)[C@@H]2O)[C@H](O)[C@H](O[C@@H]2OC[C@@H](O)[C@H](O)[C@H]2O)[C@H]1O` (stereo not given in full), the compound was classed as inactive.

As to `C=C1CCC2[C@@](C)(C=O)CCC[C@]2(C)[C@H]1CC/C(C)=C/CO` (stereo not given in full), the max response was 7.89%.

For the compound `C[C@@H](Nc1cc(NS(=O)(=O)N2CCC2)nc(SCc2cccc(F)c2F)n1)[C@@H](O)CO`, the max response is -2.77%.

Consider `CC1(C)C(=O)N2c3ccccc3[C@]3(CC(n4cnc5ccccc5c4=O)C(=O)O3)[C@H]2N1O` (stereo not given in full), for which the compound was called inactive.

With `COC(C(=O)C(O)C(C)O)C1Cc2cc3cc(OC4CC(OC5CC(O)C(O)C(C)O5)C(O)C(C)O4)c(C)c(O)c3c(O)c2C(=O)C1OC1CC(OC2CC(OC3CC(C)(O)C(O)C(C)O3)C(O)C(C)O2)C(O)C(C)O1` (stereo not given), the Potency was 1.46 µM (active).

As to `CC(C)(C)NCc1cc(Nc2ccnc3cc(Cl)ccc23)c2c(c1O)CCCC2`, the max response is 7.98%.

Regarding `C[C@]12CCC(=O)C=C1CC[C@@H]1[C@@H]2[C@@H](O)C[C@@]2(C)[C@H]1CC[C@]2(O)C(=O)COP(=O)(O)O`, the max response is 13.4%.

Regarding `Cc1ccc(C(=O)Nc2ccc(Oc3cc4cnn(C)c4cc3-c3cn[nH]c3)c(F)c2)c(=O)n1-c1ccc(F)cc1`, the Potency is 5.17 µM (active).

Turning to `CCC(CC)n1ccc2c(C(=O)NCc3c(C)cc(C)[nH]c3=O)cc(C#N)cc21`, the max response is 2.42%.

In the case of `CC(NCc1ccc(OCc2cccc(F)c2)cc1)C(N)=O` (stereo not given), the max response is 9.7%.

On to `O=C(O)C1CCCN1` (stereo not given), for which the max response was 3.27%.

For `OCCO[C@@H]1[C@@H](O)[C@H](O)[C@@H](CO)O[C@@H]1O`, the max response was 22%.

With `C=C(C)C(C)C1OC23CC4(CO2)C(CCC2C5(C)CCC(OC6OCC(O)C(OC7OC(CO)C(O)C(OC8OCC(O)C(O)C8O)C7O)C6OC6OC(CO)C(O)C6O)C(C)(C)C5CCC24C)C3C(C)(O)C1OC(C)=O` (stereo not given), the max response was 6.52%.

Take `COc1ccccc1-n1c(SCC(=O)Nc2nc3ccc(C)cc3s2)nc2c(c1=O)SCC2`: the max response is 6.25%.

Regarding `Nc1nc(CC(=O)Nc2ccc(CCNCC(O)c3ccccc3)cc2)cs1` (stereo not given), the call was inactive.
